Reference: the supplement of paper PMC4466140

How the values were obtained:
Test in all cases: SPOT peptide array binding signal intensity (averaged, normalized) (arbitrary units (background-subtracted, floor 0; scale differs between SH3 domains)); higher = stronger binding of the SH3 domain to the peptide
AgAbp1 = molecular target: AgAbp1
How it was run: (§1)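 Spot intensities were captured after detection with anti-GST antibody, an HRP-linked anti-mouse secondary and luminol, and quantified with Genespotter. The probes were GST-fused SH3 domains from four yeast species, produced in E. coli BL21(DE3), purified on glutathione Sepharose and incubated at 10 μg/ml overnight at 4°C on cellulose-bound synthetic 15-mer peptides with cysteines replaced by serines. Binding signal is the normalized, background-subtracted spot intensity averaged over replicates, and its arbitrary units differ between domains.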

AgBbc1 = molecular target: AgBbc1
How it was run: as §1

AgBem1-D1 = molecular target: AgBem1-D1
How it was run: as §1

AgBzz1-D1 = molecular target: AgBzz1-D1
How it was run: as §1

AgBzz1-D2 = molecular target: AgBzz1-D2
How it was run: as §1

AgCyk3 = molecular target: AgCyk3
How it was run: as §1

AgFus1 = molecular target: AgFus1
How it was run: as §1

AgHof1 = molecular target: AgHof1
How it was run: as §1

AgHse1 = molecular target: AgHse1
How it was run: as §1

AgLsb1 = molecular target: AgLsb1
How it was run: as §1

AgLsb4 = molecular target: AgLsb4
How it was run: as §1

AgMyo5 = molecular target: AgMyo5
How it was run: as §1

AgNbp2 = molecular target: AgNbp2
How it was run: as §1

AgRvs167 = molecular target: AgRvs167
How it was run: as §1

AgSho1 = molecular target: AgSho1
How it was run: as §1

AgSla1-D1-D2 = molecular target: AgSla1-D1-D2
How it was run: as §1

AgSla1-D3 = molecular target: AgSla1-D3
How it was run: as §1

CaAbp1-D1 = molecular target: CaAbp1-D1
How it was run: as §1

CaAbp1-D2 = molecular target: CaAbp1-D2
How it was run: as §1

CaBbc1 = molecular target: CaBbc1
How it was run: as §1

CaBem1-D1 = molecular target: CaBem1-D1
How it was run: as §1

CaBzz1-D1 = molecular target: CaBzz1-D1
How it was run: as §1

CaBzz1-D2 = molecular target: CaBzz1-D2
How it was run: as §1

CaCyk3 = molecular target: CaCyk3
How it was run: as §1

CaFus1 = molecular target: CaFus1
How it was run: as §1

CaHof1 = molecular target: CaHof1
How it was run: as §1

CaHse1 = molecular target: CaHse1
How it was run: as §1

CaLsb1 = molecular target: CaLsb1
How it was run: as §1

CaLsb4 = molecular target: CaLsb4
How it was run: as §1

CaMyo5 = molecular target: CaMyo5
How it was run: as §1

CaNbp2 = molecular target: CaNbp2
How it was run: as §1

CaRvs167 = molecular target: CaRvs167
How it was run: as §1

CaRvs167-3 = molecular target: CaRvs167-3
How it was run: as §1

CaSho1 = molecular target: CaSho1
How it was run: as §1

CaSla1-D1-D2 = molecular target: CaSla1-D1-D2
How it was run: as §1

CaSla1-D3 = molecular target: CaSla1-D3
How it was run: as §1

ScAbp1 = molecular target: ScAbp1
How it was run: as §1

ScBbc1 = molecular target: ScBbc1
How it was run: as §1

ScBem1-D1 = molecular target: ScBem1-D1
How it was run: as §1

ScBzz1-D1 = molecular target: ScBzz1-D1
How it was run: as §1

ScBzz1-D2 = molecular target: ScBzz1-D2
How it was run: as §1

ScCyk3 = molecular target: ScCyk3
How it was run: as §1

ScFus1 = molecular target: ScFus1
How it was run: as §1

ScHof1 = molecular target: ScHof1
How it was run: as §1

ScHse1 = molecular target: ScHse1
How it was run: as §1

ScLsb1 = molecular target: ScLsb1
How it was run: as §1

ScLsb2 = molecular target: ScLsb2
How it was run: as §1

ScLsb3 = molecular target: ScLsb3
How it was run: as §1

ScLsb4 = molecular target: ScLsb4
How it was run: as §1

ScMyo3 = molecular target: ScMyo3
How it was run: as §1

ScMyo5 = molecular target: ScMyo5
How it was run: as §1

ScNbp2 = molecular target: ScNbp2
How it was run: as §1

ScPex13 = molecular target: ScPex13
How it was run: as §1

ScRvs167 = molecular target: ScRvs167
How it was run: as §1

ScSho1 = molecular target: ScSho1
How it was run: as §1

ScSla1-D1-D2 = molecular target: ScSla1-D1-D2
How it was run: as §1

ScSla1-D3 = molecular target: ScSla1-D3
How it was run: as §1

SpAbp1-D1 = molecular target: SpAbp1-D1
How it was run: as §1

SpBbc1 = molecular target: SpBbc1
How it was run: as §1

SpBzz1-D1 = molecular target: SpBzz1-D1
How it was run: as §1

SpBzz1-D2 = molecular target: SpBzz1-D2
How it was run: as §1

SpCyk3 = molecular target: SpCyk3
How it was run: as §1

SpHof1 = molecular target: SpHof1
How it was run: as §1

SpHof1-2 = molecular target: SpHof1-2
How it was run: as §1

SpHof1-3 = molecular target: SpHof1-3
How it was run: as §1

SpHse1 = molecular target: SpHse1
How it was run: as §1

SpLsb1 = molecular target: SpLsb1
How it was run: as §1

SpLsb4 = molecular target: SpLsb4
How it was run: as §1

SpMyo1 = molecular target: SpMyo1
How it was run: as §1

SpNbp2 = molecular target: SpNbp2
How it was run: as §1

SpPex13 = molecular target: SpPex13
How it was run: as §1

SpRvs167 = molecular target: SpRvs167
How it was run: as §1

SpSla1-D1-D2 = molecular target: SpSla1-D1-D2
How it was run: as §1

SpSla1-D3 = molecular target: SpSla1-D3
How it was run: as §1

Binder: MFLISPPASPPPEFD
- SPOT peptide array binding signal intensity (AgAbp1): ≤ 0
- SPOT peptide array binding signal intensity (AgBbc1): ≤ 0
- SPOT peptide array binding signal intensity (AgBem1-D1): 70
- SPOT peptide array binding signal intensity (AgBzz1-D1): ≤ 0
- SPOT peptide array binding signal intensity (AgBzz1-D2): ≤ 0
- SPOT peptide array binding signal intensity (AgCyk3): 1.5
- SPOT peptide array binding signal intensity (AgFus1): 4
- SPOT peptide array binding signal intensity (AgHof1): 4
- SPOT peptide array binding signal intensity (AgHse1): ≤ 0
- SPOT peptide array binding signal intensity (AgLsb1): ≤ 0
- SPOT peptide array binding signal intensity (AgLsb4): ≤ 0
- SPOT peptide array binding signal intensity (AgMyo5): 388
- SPOT peptide array binding signal intensity (AgNbp2): 2
- SPOT peptide array binding signal intensity (AgRvs167): ≤ 0
- SPOT peptide array binding signal intensity (AgSho1): 1.5
- SPOT peptide array binding signal intensity (AgSla1-D1-D2): 3
- SPOT peptide array binding signal intensity (AgSla1-D3): 1
- SPOT peptide array binding signal intensity (CaAbp1-D1): ≤ 0
- SPOT peptide array binding signal intensity (CaAbp1-D2): ≤ 0
- SPOT peptide array binding signal intensity (CaBbc1): 6
- SPOT peptide array binding signal intensity (CaBem1-D1): ≤ 0
- SPOT peptide array binding signal intensity (CaBzz1-D1): ≤ 0
- SPOT peptide array binding signal intensity (CaBzz1-D2): ≤ 0
- SPOT peptide array binding signal intensity (CaCyk3): 2
- SPOT peptide array binding signal intensity (CaFus1): 342
- SPOT peptide array binding signal intensity (CaHof1): ≤ 0
- SPOT peptide array binding signal intensity (CaHse1): 8
- SPOT peptide array binding signal intensity (CaLsb1): ≤ 0
- SPOT peptide array binding signal intensity (CaLsb4): ≤ 0
- SPOT peptide array binding signal intensity (CaMyo5): 180
- SPOT peptide array binding signal intensity (CaNbp2): 31
- SPOT peptide array binding signal intensity (CaRvs167): 5.83
- SPOT peptide array binding signal intensity (CaRvs167-3): 3.75
- SPOT peptide array binding signal intensity (CaSho1): 19
- SPOT peptide array binding signal intensity (CaSla1-D1-D2): ≤ 0
- SPOT peptide array binding signal intensity (CaSla1-D3): 11.2
- SPOT peptide array binding signal intensity (ScAbp1): 5.5
- SPOT peptide array binding signal intensity (ScBbc1): ≤ 0
- SPOT peptide array binding signal intensity (ScBem1-D1): ≤ 0
- SPOT peptide array binding signal intensity (ScBzz1-D1): 7
- SPOT peptide array binding signal intensity (ScBzz1-D2): 2
- SPOT peptide array binding signal intensity (ScCyk3): 2
- SPOT peptide array binding signal intensity (ScFus1): 7
- SPOT peptide array binding signal intensity (ScHof1): ≤ 0
- SPOT peptide array binding signal intensity (ScHse1): ≤ 0
- SPOT peptide array binding signal intensity (ScLsb1): ≤ 0
- SPOT peptide array binding signal intensity (ScLsb2): ≤ 0
- SPOT peptide array binding signal intensity (ScLsb3): ≤ 0
- SPOT peptide array binding signal intensity (ScLsb4): ≤ 0
- SPOT peptide array binding signal intensity (ScMyo3): 735
- SPOT peptide array binding signal intensity (ScMyo5): 650
- SPOT peptide array binding signal intensity (ScNbp2): 20
- SPOT peptide array binding signal intensity (ScPex13): ≤ 0
- SPOT peptide array binding signal intensity (ScRvs167): ≤ 0
- SPOT peptide array binding signal intensity (ScSho1): ≤ 0
- SPOT peptide array binding signal intensity (ScSla1-D1-D2): ≤ 0
- SPOT peptide array binding signal intensity (ScSla1-D3): 7.25
- SPOT peptide array binding signal intensity (SpAbp1-D1): ≤ 0
- SPOT peptide array binding signal intensity (SpBbc1): 0.5
- SPOT peptide array binding signal intensity (SpBzz1-D1): 33.5
- SPOT peptide array binding signal intensity (SpBzz1-D2): ≤ 0
- SPOT peptide array binding signal intensity (SpCyk3): 4
- SPOT peptide array binding signal intensity (SpHof1): 7.5
- SPOT peptide array binding signal intensity (SpHof1-2): 8.25
- SPOT peptide array binding signal intensity (SpHof1-3): ≤ 0
- SPOT peptide array binding signal intensity (SpHse1): 103
- SPOT peptide array binding signal intensity (SpLsb1): ≤ 0
- SPOT peptide array binding signal intensity (SpLsb4): 49
- SPOT peptide array binding signal intensity (SpMyo1): 1430
- SPOT peptide array binding signal intensity (SpNbp2): 9
- SPOT peptide array binding signal intensity (SpPex13): 2.5
- SPOT peptide array binding signal intensity (SpRvs167): ≤ 0
- SPOT peptide array binding signal intensity (SpSla1-D1-D2): ≤ 0
- SPOT peptide array binding signal intensity (SpSla1-D3): ≤ 0
